HCMV inh – qHTS Assay for inhibitors of the human cytomegalovirus (HCMV) | hit rate 4.5% among 410,000 | AID 1259415, 2018 | HFF cells, HCMV-luciferase reporter, 72 h; stronger effect = lower value | activity change, negative = inhibition, % at 57.5 µM; in the data active means activity change below about -60%; inconclusive means no clear call, values can overlap the other calls; inactive means above about -39%
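Inhibition of viral replication was scored as loss of reporter luminescence in HFFs infected with HCMV-luciferase (MOI 1 PFU/cell) for 72 h; compounds tested at 2 doses, normalized to buffer and Salinomycin controls.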
MARV entry inh – qHTS for inhibitors of binding or entry into cells for Marburg Virus; hit rate 1.8% among 300,000; Marburg virus pseudotyped entry inhibition, cell reporter; Potency, µM (titrated, usually from 37.8 µM), inactives show at the highest dose activity change, negative = inhibition, most hits filed as inhibitors; calls by dose curve; tested in HEK293 cells; further: potency means the concentration at half of the fitted maximal effect
HCV inhibitor – qHTS Assay for Inhibitors of Hepatitis C Virus (HCV); Potency, µM (series often up to 41.8 µM), inactives show at the highest dose activity change, negative = inhibition, most hits filed as inhibitors; Huh7.5.1 HCVcc-Cre infection, luciferase reporter, 44 h; hit rate 3.4% among 340,000; active means well fitted inhibition curve with a large enough effect; inconclusive means small, poorly fitted or top-dose-only effect, or another doubt; inactive means no such curve, though single readings can be large or run the other way; further: potency means the concentration at half of the fitted maximal effect
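1,000 cells/well; 4 h culture; + compound; + HCVcc-Cre (~0.5 moi); 44 h; luciferase substrate, RT 15 min; read 15 sec.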
FMDV inh – High Throughput Screening for Foot and Mouth Disease Virus Antivirals; FMDV antiviral cell-based qHTS; AID 1159524, 2015; Potency, µM (series often up to 57.9 µM), inactives show at the highest dose activity change, negative = inhibition, most hits filed as inhibitors; hit rate 1.2% among 410,000; calls by dose curve; tested in HEK293T cells; further: read-out not given here; potency means the concentration at half of the fitted maximal effect; nearly all actives have a fitted effect of over 45% in size
LASV entry inh – qHTS for Inhibitors of binding or entry into cells for Lassa Virus; Lassa virus pseudotype entry inhibition, cell reporter; Potency, µM (highest dose often 37.9 µM), for inactives: at the highest dose activity change, negative = inhibition, most hits filed as inhibitors; hit rate 1.2% among 300,000; AID 540256, 2011; calls by dose curve; tested in HEK293 cells; further: potency means the concentration at half of the fitted maximal effect; nearly all actives have a fitted effect of over 50% in size
The depositor's hits bear a star; ? = inconclusive; nt = no result given; + = active, no number; [ ] = another dose, or the depositor's remark. A selection: hits, their analogues and other compounds. The true share with any hit is near 7.9%. On the % scale 0 is the no-effect control and ±100 the full control effect.

SMILES | HCMV inh | MARV entry inh | HCV inhibitor | FMDV inh | LASV entry inh
O=C(Nc1ccccc1)N1CCN(C(=O)c2nsc3ccccc23)CC1 | + | nt | nt | 0% | 7%[46.1 µM]
CC1CCN(S(=O)(=O)c2cc(C(=O)N3CCN(c4ncccn4)CC3)ccc2Br)CC1 | -64* | ? | ? | 20µM* | ?
CCN(C(=O)c1ccc(C(C)(C)C)cc1)c1nnc(Cn2nnc3ccccc32)s1 | -65* | ? | 1µM* | ? | ?
O=C(NCCc1nnc2n1CCN(Cc1ccc(F)c(F)c1)CC2)c1ccoc1 | nt | nt | nt | -5% | nt
O=c1c2cc(N3CCOCC3)ccc2[nH]c(=S)n1CCN1CCCC1 | 64 | -20% | 1% | -16% | -7%
Cc1ccc2c(c1)CN(CCNC(=O)c1cccc(Cn3cccn3)c1)CC(C)O2 (stereo not drawn) | nt | nt | nt | 25% | nt
Cc1ccccc1-c1noc(-c2ccc(N3CCCC3)c([N+](=O)[O-])c2)n1 | -69* | 5%[46.1 µM] | nt | -32% | 11%[46.1 µM]
CCCn1c(C)cc(C(=O)COC(=O)c2cc(S(=O)(=O)NCC(C)C)c(Cl)cc2Cl)c1C | -7 | -15% | 10µM* | 26% | ?
CCCCn1c(N)c(N(CCC(C)C)C(=O)c2cc(Cl)nc3ccccc23)c(=O)[nH]c1=O | -3 | ? | -1% | -11% | 4%
O=C(c1ccc2c(c1)N(Cc1ccc(Cl)cc1)C(=O)c1ccccc1S2(=O)=O)N1CCN(c2ccccn2)CC1 | -19 | -5%[46.1 µM] | nt | -24% | 2%[46.1 µM]
Clc1ccc(-n2nnnc2-c2cnc(-c3ccncc3)nc2-c2cccs2)cc1 | -62* | ? | 22µM* | -2% | ?
Cc1cccc(Nc2nc(NCc3ccco3)nc(N)c2[N+](=O)[O-])c1 | -15 | 5.6µM* | ? | 4% | ?
C=C1C(=O)OC2C=C(CO)C3OC3C3OC3(C)CC(OC(=O)/C(=C/C)COC(C)=O)C12 (stereo not drawn) | -100* | 2.5µM* | ? | 7.9µM* | ?
CSc1ccc(S(=O)(=O)Nc2ccc3c(c2)NC(=O)CC3)cc1 | -11 | -26%[46.1 µM] | -25% | 0% | -13%
CC(=O)Oc1cc2c(cc1Cl)C1(CC(c3ccccc3Cl)O2)CC(C)(C)NC(=S)N1 (stereo not drawn) | -38 | ? | 10µM* | ? | ?
CCCCN1/C(=C/c2cccc[n+]2C)Sc2cc(NC(C)=O)ccc21 | 4 | nt | -7% | -6% | nt
CCN(c1ccccc1)S(=O)(=O)c1ccc(C(=O)NC2CCN(Cc3ccccc3)CC2)cc1 | nt | 0.71µM* | ? | ? | ?
CN1CCN(c2ncc3nc(-c4ccc(F)cc4)c(=O)n(Cc4cccs4)c3n2)CC1 | nt | nt | nt | -8% | nt
COC(=O)C1=C(C)N(C(C)C)C(=O)C1(NC(=O)c1ccccc1OC)C(F)(F)F (stereo not drawn) | 4 | ? | nt | -20% | 4%[46.1 µM]
CCOC(=O)N1CCN(S(=O)(=O)c2ccc(C(=O)N(CCCN(C)C)c3nc4ccc(CC)cc4s3)cc2)CC1 | -62* | ? | ? | -7% | -42%[46.1 µM]
Cc1oc(-c2cc(F)ccc2F)nc1CN1CCN(c2ncnc3ccccc23)CC1 | -63* | nt | 0.56µM* | 16µM* | nt
CCN(Cc1ccncc1)Cc1ccc2c(c1)CN(C(=O)c1ccc(OC)cc1)CCO2 | nt | nt | nt | -13% | nt
COc1ccc(-c2nc(CN3CCN(c4ccccc4OC)CC3)c(C)o2)cc1 | ? | ? | ? | 28µM* | -23%
C/C(=N\Nc1nc2ccccc2s1)c1cccs1 | -22 | ? | -26% | -45% | 6.5µM*
NCCCCCc1cnc[nH]1 | nt | nt | nt | -17% | nt
Fc1ccc(CCNc2ncnc3[nH]ncc23)cc1 | -36 | -20% | ? | -9% | -9%
CN(C)CCNc1ncnc2c1sc1nc(N3CCCC3)c3c(c12)CC(C)(C)OC3 | ? | 7.9µM* | 13µM* | ? | ?
O=c1c(N2CCN(c3ccccc3)CC2)csc2ccc(Cl)cc12 | -4 | nt | nt | 18% | -11%[46.1 µM]
